Measurements from PubChem BioAssay (NCATS).
Records with an inconclusive call do not appear. The source made the active and inactive calls. Unless noted, calls follow the shape of the dose curve; as a rule, active = well fitted curve in the direction sought with a large enough effect; inconclusive = small, poorly fitted or top-dose-only effect, or another doubt; inactive = no such curve, though single readings can be large; an effect the other way counts as inactive or inconclusive.

Key:
[1] = target: Voltage-gated inwardly rectifying potassium channel KCNH2 (Homo sapiens) (UniProt Q12809); experiment: qHTS Assay for Small Molecule Inhibitors of the Human hERG Channel Activity (AID 588834);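 also: top concentration of the series differs between compounds; % is scaled to controls: 0 for no effect and ±100 for the full control effect; lower thallium flux fluorescence means stronger hERG block; nearly all actives have a fitted effect of over 50% in size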
Outline: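 hERG block measured as reduced thallium-dye (FluxOR) fluorescence after stimulation buffer addition, read over 2 min. Cells were hERG-BacMam-transduced U2OS exposed to compound ~10 min […]; concentration-response fitted with Hill equation for AC50.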

[2] = qHTS assay for small molecule activators of the p53 signaling pathway (AID 651743; active = well fitted activation curve with a large enough effect in the signal ratio, not every such curve was filed as active; the % refers to the signal ratio; also: series mostly up to about 92 µM; % of control where 0% means no effect); conditions: HCT-116 p53RE-bla, beta-lactamase FRET ratio, 16 h; activation: hits give high values
Outline: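 A beta-lactamase reporter under p53 response element control, stably carried by HCT-116 cells, reported pathway activation. Test compounds were applied for 16 hours at 37 C, and fluorescence was measured 2 hours after adding the B/G FRET substrate.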

[3] = target: Tumor necrosis factor (Homo sapiens) (UniProt P01375); experiment: qHTS assay to identify small molecules that stimulate Tumor Necrosis Factor-alpha (TNF-alpha) secretion (AID 651757; active = well fitted curve in the direction sought with a large enough effect in the signal ratio; the % refers to the signal ratio; also: 0% is about no effect)
Outline: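 Using 3000 THP-1 cells per well, compounds and controls were applied for 17 hrs at 37 C. Detection followed with two labeled anti-TNF-alpha antibodies (cryptate donor, XL665 acceptor) for 3 hr at room temperature, measured by TR-FRET.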

[4] = qHTS assay for environmental chemicals that activate the Aryl hydrocarbon Receptor (AhR) signaling pathway (AID 651777); conditions: 1A2-DRE human hepatoma cells, luciferase, 24 h; activation: hits give high values; also: % of control where 0% means no effect; nearly all actives have a fitted effect of over 15% in size
Outline: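 Reporter gene assay: hepatoma cells with DRE/CYP1A2-luciferase, 24 hr compound incubation at 37 C, 5% CO2, luminescence after One-Glo (30 min, RT).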

[5] = target: Peroxisome proliferator-activated receptor alpha (Homo sapiens) (UniProt Q07869); experiment: qHTS assay for small molecule agonists of the peroxisome proliferator-activated receptor alpha (PPARalpha) signaling pathway (AID 651778); conditions: PathHunter PPARalpha complementation, chemiluminescence, 6 h; max response: hits give high values; also: % of control where 0% means no effect
Outline: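 Chemiluminescence from complemented enzyme reported PPARalpha activation in cells after 6 hr of compound treatment at 37 C. The detection reagent was incubated for 60 min at room temperature, and compounds were scored as agonists.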

[6] = qHTS assay for small molecule agonists of the antioxidant response element (ARE) signaling pathway measured by Nrf2-dependant transcriptional activity (AID 720636; active = well fitted curve in the direction sought with a large enough effect in the repeat runs; an effect the other way counts as inactive or inconclusive;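 also: HepG2 cells with an ARE-driven luciferase reporter; % of control where 0% means no effect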)
Outline: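 Nrf2-dependent transcription is measured in ARE-luc HepG2 cells: compound is applied for 16 hr at 37 C after a 6 hr attachment period, and luciferase activity is quantified by luminescence using ONE-Glo.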

[7] = qHTS assay for small molecule antagonists of the retinoid-related orphan receptor gamma (ROR-gamma) signaling pathway - cell viability counter screen (AID 720652; active = well fitted curve in the direction sought with a large enough effect in the repeat runs; an effect the other way counts as inactive or inconclusive;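 also: CHO reporter cells with doxycycline-induced ROR-gamma expression; series mostly up to about 92 µM; compound exposure lasted 16 hr before ATP read; % is scaled to controls: 0 for no effect and ±100 for the full control effect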)
Outline: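 ATP-based viability readout in the ROR-gamma reporter CHO cells after 16 hr compound exposure under doxycycline induction.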

[8] = qHTS assay for small molecule agonists of the antioxidant response element (ARE) signaling pathway measured by Nrf2-dependant transcriptional activity - cell viability counter screen (AID 720653; active = well fitted curve in the direction sought with a large enough effect in the repeat runs; an effect the other way counts as inactive or inconclusive; also: % is scaled to controls: 0 for no effect and ±100 for the full control effect); conditions: ARE-bla HepG2 viability, CellTiter-Glo ATP luminescence, 16 h; max response: hits give low values
Outline: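 Cytotoxicity counter screen: intracellular ATP quantified by CellTiter-Glo luminescence in the same ARE-bla HepG2 plates, after 16 h compound exposure and a 2 h beta-lactamase substrate step.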

[9] = qHTS assay for cell viability of HEK293 cells (AID 743288); conditions: ATP luminescence (CellTiter-Glo), 18 h; max response: hits give low values; also: % is scaled to controls: 0 for no effect and ±100 for the full control effect; nearly all actives have a fitted effect of over 50% in size
Outline: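 Readout is luciferase-coupled ATP content (CellTiter-Glo luminescence, 30 min room temperature) as a measure of metabolically competent cells. Parental HEK293 cells were plated 5 h or more before compound addition, then treated 18 h at 37 C.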

[10] = qHTS assay for cell viability of the p53RE-bla HCT-116 cell line (AID 743292); also: % is scaled to controls: 0 for no effect and ±100 for the full control effect; nearly all actives have a fitted effect of over 55% in size
Outline: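 ATP-based luminescence, 16 h compound exposure at 37 C, p53RE-bla HCT-116 cells at 4,000/well.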

[11] = Viability counterscreen for antagonist of constitutive androstane receptor (CAR) against the NCATS DSHEA and TCM libraries (AID 1794837);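 also: compound exposure lasted 24 h before viability reading; 0% is about no effect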
Outline: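 Viability was measured by CellTiter-Fluor fluorescence (405/540 nm, 1 hr) in HepG2-CYP2B6-hCAR cells. Cells were co-treated 24 hr with 48 uM CITCO (final), antagonist mode, and test substances.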

[12] = Viability counterscreen for agonist of constitutive androstane receptor (CAR) against the NCATS DSHEA and TCM libraries (AID 1794838);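 also: HepG2 cells with CYP2B6 reporter and hCAR plus 0.75 µM PK11195 antagonist; 0% is about no effect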
Outline: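 Cell viability, from CellTiter-Fluor fluorescence (405/540 nm), was scored after a 24 h, 37C exposure of HepG2 cells carrying CYP2B6 reporter and hCAR to test substances in presence of 0.75 uM PK11195.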

[13] = HepG2 viability counterscreen (readout 2: ATP content) against the NCATS DSHEA and TCM libraries (AID 1794840);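 also: HepG2 cells exposed to substances for about 24 h; 0% is about no effect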
Outline: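 Readout 1: cellular protease activity, GF-AFC substrate (25 uM final, 30 min, fluorescence 380/510 nm). Readout 2: ATP content by CellTiter-Glo luminescence after 30 min at RT. Both follow ~24 h exposure of HepG2 cells (1,000/well) to substances.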

[14] = target: Cytochrome P450 3A4 (Homo sapiens) (UniProt P08684); experiment: qHTS for inhibitors of CYP3A4 against the NCATS DSHEA and TCM libraries (AID 1919971);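 also: % is scaled to controls: 0 for no effect and ±100 for the full control effect; inhibition lowers luminescence from luciferin made by CYP3A4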
Outline: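 Isoform-specific enzyme and substrate levels; enzyme-free wells as background. Reaction: 1x NADPH regenerating system, 30-45 min, room temperature, shielded from light; luminescent detection reagent added, 30 min.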

[15] = target: Cytochrome P450 2D6 (Homo sapiens) (UniProt P10635); experiment: qHTS for inhibitors of CYP2D6 against the NCATS DSHEA and TCM libraries (AID 1919972); also: % is scaled to controls: 0 for no effect and ±100 for the full control effect
Outline: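 qHTS, concentration–response format with most substances from 19.5 nM. CYP2D6 + pro-luciferin substrate, 15 min with compound, then 1x NADPH regen, 30–45 min RT dark. Glo detection 30 min, luminescence. Quinidine control.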

[16] = KB-3-1 P-gp reporter qHTS against the NCATS DSHEA and TCM libraries (AID 1919975); also: 0% is about no effect
Outline: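 Cell viability by CellTiter-Glo luminescence following ~72 h compound exposure (concentration-response). Uses parental, non-P-gp-overexpressing KB-3-1 line, 500 cells/well in DMEM/10% FBS, attached ~4 h before dosing.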

[17] = target: Cytochrome P450 1A2 (Homo sapiens) (UniProt P05177); experiment: qHTS for inhibitors of CYPIA2 against the NCATS DSHEA and TCM libraries (AID 1919976);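 also: light from luciferin formed by CYP1A2 from a pro-luciferin substrate; series mostly up to about 37 µM; % is scaled to controls: 0 for no effect and ±100 for the full control effect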
Outline: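 Furafylline served as the plate control. Compounds met CYP1A2 and pro-luciferin substrate 15 min before NADPH regeneration solution (1x) was added; after 30-45 min at RT, P450-Glo reagent was added for 30 min and luminescence was measured.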

[18] = Dual reporter qHTS for agonist of Pregnane X Receptor (hPXR) against the NCATS DSHEA and TCM libraries: Fluorescence readout (AID 1920058); also: 0% is about no effect
Outline: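 In this qHTS counter-read, reporter-bearing HepG2 cells in charcoal-stripped serum received substances for approximately 24 h before viability was assessed fluorometrically with CellTiter-Fluor.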

[19] = target: Nuclear receptor subfamily 1 group I member 2 (Homo sapiens) (UniProt O75469); experiment: Dual reporter qHTS for agonist of Pregnane X Receptor (hPXR) against the NCATS DSHEA and TCM libraries: Luminescence readout (AID 1920059); also: 0% is about no effect
Outline: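 Luminescent PXR reporter read (ONE-Glo) after a CellTiter-Fluor viability read, following 24 h, 37C treatment of HepG2 cells stably carrying hPXR-Luc.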

[20] = target: Nuclear receptor subfamily 1 group I member 2 (Homo sapiens) (UniProt O75469); experiment: Dual reporter qHTS for antagonist of Pregnane X Receptor (hPXR) against the NCATS DSHEA and TCM libraries: Luminescence Readout (AID 1920060);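 also: HepG2 cells carrying hPXR luciferase reporter stimulated with rifampicin at 2 µM; 0% is about no effect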
Outline: (§1)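 Antagonist mode: rifampicin 2 uM final co-added with compounds to hPXR-LucHepG2 cells for 24 h at 37C. Viability by CellTiter-Fluor, Ex/Em 405/540 nm, 1 h; reporter by ONE-Glo luminescence.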

[21] = Dual reporter qHTS for antagonist of Pregnane X Receptor (hPXR) against the NCATS DSHEA and TCM libraries: Fluorescence Readout (AID 1920061); also: 0% is about no effect
Outline: as §1

[22] = target: Nuclear receptor subfamily 1 group I member 2 (Rattus norvegicus) (UniProt Q9R1A7); experiment: qHTS assay for small molecule activators of the rat pregnane X receptor (rPXR) signaling pathway (AID 651751; call rule not given here; also: 0% is about no effect); conditions: rPXR reporter cells, luciferase (One-Glo), 24 h
[23] = qHTS assay for small molecule activators of the human pregnane X receptor (PXR) signaling pathway (AID 720659; call rule not given here; also: 0% is about no effect)

Sequence of Nuclear receptor subfamily 1 group I member 2 (Homo sapiens) (O75469 whole entry, looked up): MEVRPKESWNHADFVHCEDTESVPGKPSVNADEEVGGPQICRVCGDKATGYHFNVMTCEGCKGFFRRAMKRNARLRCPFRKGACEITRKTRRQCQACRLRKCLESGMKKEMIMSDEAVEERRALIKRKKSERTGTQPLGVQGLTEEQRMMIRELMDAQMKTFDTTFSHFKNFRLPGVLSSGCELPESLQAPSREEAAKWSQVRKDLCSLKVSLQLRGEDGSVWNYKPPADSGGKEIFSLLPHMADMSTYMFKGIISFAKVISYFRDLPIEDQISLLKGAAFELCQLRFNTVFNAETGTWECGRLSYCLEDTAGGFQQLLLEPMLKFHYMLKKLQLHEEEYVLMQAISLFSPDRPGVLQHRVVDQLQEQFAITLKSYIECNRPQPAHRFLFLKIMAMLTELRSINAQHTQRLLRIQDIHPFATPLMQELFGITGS
Sequence of Cytochrome P450 1A2 (Homo sapiens) (P05177 whole entry, looked up): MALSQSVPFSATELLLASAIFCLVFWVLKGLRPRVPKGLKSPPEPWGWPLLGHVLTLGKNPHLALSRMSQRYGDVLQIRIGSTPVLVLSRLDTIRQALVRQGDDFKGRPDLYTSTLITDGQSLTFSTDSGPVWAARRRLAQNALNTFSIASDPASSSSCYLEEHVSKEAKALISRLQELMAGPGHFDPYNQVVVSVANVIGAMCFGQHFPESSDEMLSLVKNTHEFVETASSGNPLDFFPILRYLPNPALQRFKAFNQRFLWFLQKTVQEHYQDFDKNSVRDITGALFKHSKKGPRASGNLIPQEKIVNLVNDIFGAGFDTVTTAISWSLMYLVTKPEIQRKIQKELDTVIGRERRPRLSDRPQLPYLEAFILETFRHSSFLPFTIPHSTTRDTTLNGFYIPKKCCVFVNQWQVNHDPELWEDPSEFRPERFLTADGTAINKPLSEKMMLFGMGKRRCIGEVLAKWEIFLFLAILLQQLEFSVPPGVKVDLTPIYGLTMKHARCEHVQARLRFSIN
Sequence of Nuclear receptor subfamily 1 group I member 2 (Rattus norvegicus) (Q9R1A7 whole entry, looked up): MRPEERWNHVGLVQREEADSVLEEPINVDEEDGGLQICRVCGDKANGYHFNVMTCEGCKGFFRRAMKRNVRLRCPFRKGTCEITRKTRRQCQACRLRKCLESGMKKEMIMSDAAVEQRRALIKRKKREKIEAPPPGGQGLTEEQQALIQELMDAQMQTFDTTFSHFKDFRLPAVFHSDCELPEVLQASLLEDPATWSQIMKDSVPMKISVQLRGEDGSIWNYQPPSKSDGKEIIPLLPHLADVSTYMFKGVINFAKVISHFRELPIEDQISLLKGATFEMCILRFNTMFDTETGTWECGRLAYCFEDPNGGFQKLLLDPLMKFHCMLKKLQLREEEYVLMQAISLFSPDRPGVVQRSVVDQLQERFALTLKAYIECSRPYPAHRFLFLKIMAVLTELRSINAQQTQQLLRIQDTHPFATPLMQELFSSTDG
Sequence of Peroxisome proliferator-activated receptor alpha (Homo sapiens) (Q07869 whole entry, looked up): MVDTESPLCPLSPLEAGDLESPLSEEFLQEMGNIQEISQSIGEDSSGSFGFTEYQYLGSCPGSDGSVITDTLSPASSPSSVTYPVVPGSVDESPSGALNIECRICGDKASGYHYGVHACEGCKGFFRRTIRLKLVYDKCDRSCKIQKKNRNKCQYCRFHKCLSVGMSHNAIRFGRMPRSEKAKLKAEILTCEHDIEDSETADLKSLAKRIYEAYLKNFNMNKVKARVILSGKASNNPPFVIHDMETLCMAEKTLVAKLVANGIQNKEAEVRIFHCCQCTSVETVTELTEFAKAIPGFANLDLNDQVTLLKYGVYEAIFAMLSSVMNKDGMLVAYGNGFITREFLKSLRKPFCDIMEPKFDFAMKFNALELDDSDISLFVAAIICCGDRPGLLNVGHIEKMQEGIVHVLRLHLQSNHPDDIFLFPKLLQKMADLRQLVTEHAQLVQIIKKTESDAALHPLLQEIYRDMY
Sequence of Tumor necrosis factor (Homo sapiens) (P01375 whole entry, looked up): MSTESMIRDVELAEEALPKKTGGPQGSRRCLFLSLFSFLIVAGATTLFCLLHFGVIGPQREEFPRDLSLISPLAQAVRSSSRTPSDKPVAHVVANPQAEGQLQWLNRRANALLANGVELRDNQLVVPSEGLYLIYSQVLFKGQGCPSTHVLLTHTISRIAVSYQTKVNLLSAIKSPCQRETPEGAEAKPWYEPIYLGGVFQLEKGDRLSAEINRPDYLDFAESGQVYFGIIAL
Sequence of Cytochrome P450 3A4 (Homo sapiens) (P08684 whole entry, looked up, canonical isoform): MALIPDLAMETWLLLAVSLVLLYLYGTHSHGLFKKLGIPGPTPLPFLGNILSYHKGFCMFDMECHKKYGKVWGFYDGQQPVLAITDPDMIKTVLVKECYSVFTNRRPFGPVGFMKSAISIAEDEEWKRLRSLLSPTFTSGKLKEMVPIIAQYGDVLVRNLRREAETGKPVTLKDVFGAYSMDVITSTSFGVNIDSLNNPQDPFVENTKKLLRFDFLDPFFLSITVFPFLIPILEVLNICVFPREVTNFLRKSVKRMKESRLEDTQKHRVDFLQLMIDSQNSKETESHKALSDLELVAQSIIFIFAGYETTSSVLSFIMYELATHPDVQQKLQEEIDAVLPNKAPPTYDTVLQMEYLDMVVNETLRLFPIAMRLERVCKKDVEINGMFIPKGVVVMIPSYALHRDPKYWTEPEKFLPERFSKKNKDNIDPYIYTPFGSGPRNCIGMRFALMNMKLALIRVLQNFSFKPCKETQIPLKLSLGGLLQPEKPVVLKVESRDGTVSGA
Sequence of Cytochrome P450 2D6 (Homo sapiens) (P10635 whole entry, looked up): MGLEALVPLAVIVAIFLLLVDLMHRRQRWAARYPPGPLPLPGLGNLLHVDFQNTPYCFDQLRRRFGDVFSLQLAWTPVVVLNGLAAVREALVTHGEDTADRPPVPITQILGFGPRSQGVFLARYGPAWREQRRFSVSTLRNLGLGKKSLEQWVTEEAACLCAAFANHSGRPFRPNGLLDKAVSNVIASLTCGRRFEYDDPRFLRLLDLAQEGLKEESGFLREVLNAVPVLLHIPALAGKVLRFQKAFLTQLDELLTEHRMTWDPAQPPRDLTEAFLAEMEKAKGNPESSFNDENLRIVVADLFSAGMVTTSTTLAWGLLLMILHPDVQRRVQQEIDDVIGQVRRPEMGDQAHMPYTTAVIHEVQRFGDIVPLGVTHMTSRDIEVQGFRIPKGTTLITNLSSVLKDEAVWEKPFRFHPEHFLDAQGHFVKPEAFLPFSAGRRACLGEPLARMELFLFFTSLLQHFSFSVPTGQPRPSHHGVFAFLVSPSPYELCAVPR
Sequence of Voltage-gated inwardly rectifying potassium channel KCNH2 (Homo sapiens) (Q12809 whole entry, looked up): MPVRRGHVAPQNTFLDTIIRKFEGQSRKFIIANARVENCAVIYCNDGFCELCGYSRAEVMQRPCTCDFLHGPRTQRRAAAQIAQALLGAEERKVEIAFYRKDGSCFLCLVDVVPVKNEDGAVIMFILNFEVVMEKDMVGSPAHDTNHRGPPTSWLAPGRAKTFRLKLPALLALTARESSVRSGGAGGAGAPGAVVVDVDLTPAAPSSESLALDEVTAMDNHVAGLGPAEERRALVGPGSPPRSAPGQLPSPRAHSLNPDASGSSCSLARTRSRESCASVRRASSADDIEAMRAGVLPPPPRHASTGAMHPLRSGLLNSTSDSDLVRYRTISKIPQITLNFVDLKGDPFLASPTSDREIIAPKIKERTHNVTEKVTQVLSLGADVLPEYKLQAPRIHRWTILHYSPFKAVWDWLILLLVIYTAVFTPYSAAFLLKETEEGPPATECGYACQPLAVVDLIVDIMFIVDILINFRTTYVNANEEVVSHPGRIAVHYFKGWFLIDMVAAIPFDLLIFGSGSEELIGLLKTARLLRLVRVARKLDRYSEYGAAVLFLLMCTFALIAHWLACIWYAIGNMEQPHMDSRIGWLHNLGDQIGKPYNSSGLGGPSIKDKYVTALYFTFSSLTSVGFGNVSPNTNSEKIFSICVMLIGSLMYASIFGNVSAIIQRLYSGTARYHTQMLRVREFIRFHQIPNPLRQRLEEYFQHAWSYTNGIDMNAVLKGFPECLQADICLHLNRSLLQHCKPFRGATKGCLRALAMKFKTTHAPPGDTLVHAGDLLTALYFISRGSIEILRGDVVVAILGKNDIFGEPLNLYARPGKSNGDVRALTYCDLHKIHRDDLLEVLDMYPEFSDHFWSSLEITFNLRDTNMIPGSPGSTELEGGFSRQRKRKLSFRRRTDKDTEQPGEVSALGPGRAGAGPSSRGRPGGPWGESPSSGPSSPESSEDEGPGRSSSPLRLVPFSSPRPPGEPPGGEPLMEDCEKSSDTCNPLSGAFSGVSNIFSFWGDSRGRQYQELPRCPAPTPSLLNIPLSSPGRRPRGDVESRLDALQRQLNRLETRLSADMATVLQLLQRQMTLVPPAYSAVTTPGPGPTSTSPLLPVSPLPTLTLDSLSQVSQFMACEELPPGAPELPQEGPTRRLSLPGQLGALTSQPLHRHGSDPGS

CC1=C2[C@H](/C=C(\C)C(=O)O)CC[C@@H](C)[C@H]2CC1
inactive: Potency [1] | activation [2] -7.78% | outcome [3] | activation [4] 0.0877% | max response [5] 14.9% | Potency [6] | Potency [7] | max response [8] -0.329% | max response [9] 5.67% | Potency [10] | outcome [11] | outcome [12] | outcome [13] | Potency [14] | Potency [15] | outcome [16] | Potency [17] | outcome [18] | Potency [19] | outcome [20] | outcome [21] | max response [22] -3.01% | outcome [23]
